Reference: PubChem BioAssay (NCATS)
Where “and” joins values, the source holds several entries; their conditions need not be identical. Equal values may be shown once. Inconclusive results are not listed. Where a call stands in place of a potency, no number is given. Unmarked numbers belong to inactive results. Calls of active or inactive are those of the source. The call rests on the fitted dose curve; in most records, active means well fitted curve in the direction sought with a large enough effect; inconclusive means small, poorly fitted or top-dose-only effect, or another doubt; inactive means no such curve, though single readings can be large; an effect the other way counts as inactive or inconclusive.

Tested on: Zika virus NS2B-NS3 protease (linked construct)
Assay: Primary screen NINDS Rhodamine qHTS for Zika virus inhibitors (AID 1347160); further: nearly all actives have a fitted effect of over 55% in size
Conditions: purified NS2B-NS3 protease, Rhodamine110 substrate fluorescence; series mostly up to 57.1 µM
Outline: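 Kinetic fluorescence (Ex 480 nm, Em 540 nm) over 15 min with 1.5 microM Rhodamine110 peptide and 25 nM linked protease.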

| Compound | Potency |
| --- | --- |
| O=C(Nc1cccc(Br)c1)c1cccc(S(=O)(=O)N2CCCCCC2)c1 | inactive |
| CCN(CC)CCNC(=O)c1ccc(N)cc1 | inactive |
| NC(=O)c1cnc(-c2ccc(C3(N)CCC3)cc2)c(-c2ccccc2)c1 | inactive |
| COc1ccc(C2Sc3ccccc3N(CCN(C)C)C(=O)C2OC(C)=O)cc1 (centres undefined) | inactive |
| COc1cc2c(cc1OC)CN(CCc1ccc(NC(=O)c3cc(OC)c(OC)cc3NC(=O)c3cnc4ccccc4c3)cc1)CC2 | inactive |
| CC(C)(C)NC(=O)Nc1cccc(Nc2ncc(F)c(NC(C)(C)CO)n2)c1 | inactive |
| O=C(NCc1ccccc1)c1csc(Nc2ccncn2)n1 | inactive |
| CC(C)NCC(O)COc1cccc2[nH]ccc12 (centres undefined) | inactive |
| NC(=O)c1cccc2[nH]c(-c3ccc([C@H]4CCCN4)cc3F)nc12 | inactive |
| CC(=O)O[C@]1(C(C)=O)CC[C@H]2[C@@H]3C=C(Cl)C4=CC(=O)[C@@H]5C[C@@H]5[C@]4(C)[C@H]3CC[C@@]21C | inactive |
| Clc1ccc(Cn2c(CN3CCCC3)nc3ccccc32)cc1 | inactive |
| CNC(=O)c1ccc2cc(C3(O)CCn4cncc43)ccc2c1 (centres undefined) | inactive |
| O=C(O)c1ccccc1C(=O)Nc1ccc(-c2ccccc2)cc1 | inactive |
| O=C(NC1CCOCC1)c1ccc(-c2cc(-c3cn[nH]c3-c3ccccn3)ccn2)cc1 | inactive |

Tested on: not listed separately
Assay: Confirmatory screen NINDS Rhodamine qHTS for Zika virus inhibitors (AID 1347161); further: nearly all actives have a fitted effect of over 60% in size; further: potency means the concentration at half of the fitted maximal effect;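 on activity change, negative = inhibition: purified Zika NS2B-NS3 protease with linked NS2B cofactor domain and Rhodamine110 peptide substrate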
Conditions: purified enzyme assay, Rhodamine110 substrate fluorescence, 15 min; series mostly up to 114 µM
Outline: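 Percent inhibition, normalized to uninhibited and enzyme-free controls, is fitted to a 4-parameter Hill equation. Fluorescence change comes from a 15-min cleavage of 1.5 microM bis-peptide Rhodamine110 substrate by 25 nM linked NS2B-NS3 at room temperature.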

| Compound | Potency |
| --- | --- |
| CC1(C)CCC(CN2CCN(c3ccc(C(=O)NS(=O)(=O)c4ccc(NCC5CCOCC5)c([N+](=O)[O-])c4)c(Oc4cnc5[nH]ccc5c4)c3)CC2)=C(c2ccc(Cl)cc2)C1 | 1.24 µM (active) and 857 nM (active) |
| O=C(O)c1c(Cl)c(Cl)c(Cl)c(Cl)c1-c1c2cc(I)c(=O)c(I)c-2oc2c(I)c(O)c(I)cc12 | inactive |
| CC(C)(C)OC(=O)N[C@H]1CCCCCC=C[C@@H]2C[C@@]2(C(=O)NS(=O)(=O)C2CC2)NC(=O)[C@@H]2C[C@@H](OC(=O)N3Cc4cccc(F)c4C3)CN2C1=O | 49.4 µM (active) |
| O=c1c(O)c(-c2ccc(O)cc2)oc2cc(O)cc(O)c12 | inactive |
| NC(=O)c1cccc2[nH]c(-c3ccc([C@H]4CCCN4)cc3F)nc12 | inactive |

Biological target: Lysine-specific demethylase 5B (Homo sapiens) (UniProt Q9UGL1)
Assay: Optimization screen for KDM5B Histone Demethylases FDH coupled qHTS against the LOPAC library (AID 1347166)
Conditions: KDM5B demethylation, FDH-coupled NADH fluorescence (FDH is formaldehyde dehydrogenase); series mostly up to 57.5 µM
Outline: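 KDM5BDeltaAP (200nM final) preincubated 10 min with compound, then 12.5uM H3K4Me3, 25uM a-ketoglutarate, ascorbate, Fe(II), NAD+ and FDH added; 50mM HEPES pH 7.5, 0.01% Tween-20. NADH fluorescence (340/450 nm) change over 30 min, room temperature.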

Lysine-specific demethylase 5B (Homo sapiens), sequence (Q9UGL1 whole entry, looked up): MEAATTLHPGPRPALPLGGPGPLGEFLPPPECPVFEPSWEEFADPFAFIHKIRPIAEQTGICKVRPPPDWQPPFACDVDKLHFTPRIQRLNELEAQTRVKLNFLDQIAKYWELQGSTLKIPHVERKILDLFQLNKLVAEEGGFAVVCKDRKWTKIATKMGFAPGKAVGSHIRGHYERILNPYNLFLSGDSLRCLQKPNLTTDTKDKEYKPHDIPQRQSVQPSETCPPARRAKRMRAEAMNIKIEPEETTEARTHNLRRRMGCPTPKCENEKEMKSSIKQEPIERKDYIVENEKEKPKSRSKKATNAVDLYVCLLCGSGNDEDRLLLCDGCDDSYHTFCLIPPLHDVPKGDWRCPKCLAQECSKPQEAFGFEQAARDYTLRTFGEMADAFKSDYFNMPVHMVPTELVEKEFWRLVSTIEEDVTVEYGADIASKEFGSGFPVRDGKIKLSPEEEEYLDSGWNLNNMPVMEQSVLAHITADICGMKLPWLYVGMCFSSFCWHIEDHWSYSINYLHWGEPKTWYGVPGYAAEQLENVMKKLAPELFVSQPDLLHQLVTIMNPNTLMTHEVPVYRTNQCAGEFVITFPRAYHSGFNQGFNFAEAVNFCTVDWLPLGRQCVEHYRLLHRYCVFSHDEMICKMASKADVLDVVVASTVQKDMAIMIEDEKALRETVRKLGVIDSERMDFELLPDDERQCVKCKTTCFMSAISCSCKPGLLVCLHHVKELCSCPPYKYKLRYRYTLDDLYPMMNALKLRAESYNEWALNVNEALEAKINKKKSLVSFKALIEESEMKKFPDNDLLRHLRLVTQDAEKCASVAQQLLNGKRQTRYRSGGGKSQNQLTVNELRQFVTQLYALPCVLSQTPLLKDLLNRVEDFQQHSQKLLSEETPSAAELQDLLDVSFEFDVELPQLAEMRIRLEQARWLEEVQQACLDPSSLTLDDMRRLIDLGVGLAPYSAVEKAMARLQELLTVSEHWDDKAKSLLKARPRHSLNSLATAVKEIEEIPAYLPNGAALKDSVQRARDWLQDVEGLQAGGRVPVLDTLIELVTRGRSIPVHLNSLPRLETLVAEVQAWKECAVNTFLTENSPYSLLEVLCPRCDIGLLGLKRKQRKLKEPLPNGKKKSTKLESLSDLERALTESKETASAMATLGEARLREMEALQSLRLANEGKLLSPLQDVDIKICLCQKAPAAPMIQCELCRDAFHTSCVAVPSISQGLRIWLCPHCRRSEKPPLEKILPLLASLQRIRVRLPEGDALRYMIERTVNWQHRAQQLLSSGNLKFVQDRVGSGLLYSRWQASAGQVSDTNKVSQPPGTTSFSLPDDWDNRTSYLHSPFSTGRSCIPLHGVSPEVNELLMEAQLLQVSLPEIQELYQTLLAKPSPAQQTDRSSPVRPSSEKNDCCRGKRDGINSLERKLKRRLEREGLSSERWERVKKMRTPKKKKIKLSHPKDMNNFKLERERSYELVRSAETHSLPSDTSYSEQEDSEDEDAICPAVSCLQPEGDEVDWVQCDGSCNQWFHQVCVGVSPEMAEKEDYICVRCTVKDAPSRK

| Compound | outcome |
| --- | --- |
| CCN1CCC[C@H]1CNC(=O)c1cc(S(N)(=O)=O)ccc1OC | inactive |
| CCN(CC)CCNC(=O)c1ccc(N)cc1 | inactive |
| CC(C)NCC(O)COc1cccc2[nH]ccc12 (centres undefined) | inactive |
| CC(=O)O[C@]1(C(C)=O)CC[C@H]2[C@@H]3C=C(Cl)C4=CC(=O)[C@@H]5C[C@@H]5[C@]4(C)[C@H]3CC[C@@]21C | inactive |
| Clc1ccc(Cn2c(CN3CCCC3)nc3ccccc32)cc1 | inactive |

Tested on: not listed separately
Assay: HepG2 cells viability qHTS for Zika virus inhibitors (AID 1347168)
Conditions: Zika counter-screen; series mostly up to 45.9 µM
Outline: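 Compounds were tested in concentration series on cells grown in DMEM containing 4% FBS. After 24 to 48 hours, cellular ATP was measured by luminescence with CellTiter Glo.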

| Compound | outcome |
| --- | --- |
| CC1(C)CCC(CN2CCN(c3ccc(C(=O)NS(=O)(=O)c4ccc(NCC5CCOCC5)c([N+](=O)[O-])c4)c(Oc4cnc5[nH]ccc5c4)c3)CC2)=C(c2ccc(Cl)cc2)C1 | inactive |
| C[C@H](NC(=O)C(=O)Nc1ccccc1C(C)(C)C)C(=O)N[C@@H](CC(=O)O)C(=O)COc1c(F)c(F)cc(F)c1F | inactive |
| O=c1cc(-c2ccccc2)oc2cc(O)c(O)c(O)c12 | inactive |
| NC(=O)c1cccc2[nH]c(-c3ccc([C@H]4CCCN4)cc3F)nc12 | inactive |

Tested on: not listed separately
Assay: Tertiary RLuc qRT-PCR qHTS assay for Zika virus inhibitors (AID 1347169); further: nearly all actives have a fitted effect of over 55% in size; further: potency means the concentration at half of the fitted maximal effect; on activity change, negative = inhibition: top concentration of the series differs between compounds
Conditions: infected Vero cells, reporter luminescence, 48-72 h; series mostly up to 45.9 µM
From the text: Avindra Nath, Ph.D., National Institute of Neurological Disorders and Stroke (NINDS), Bethesda, MD
Radhakrishnan Padmanabhan, Ph.D., Georgetown University (GU), Washington D.C.
Zika Virus causes congenital defects, including microcephaly and is associated with Guillain-Barre syndrome, eningoencephalitis and myelitis in infected adult. […] Using a target-based approach, we hope to establish a screening paradigm to uncover novel, cell-active NS2B-NS3 protease (Zika Virus) specific inhibitors from NCATS' collection of small molecules using qHTS.
Four assay panel was created to identify potential Zika Virus inhibitors. Namely, (1) GU unlinked NS2B-NS3 AMC tagged protease qHTS, (2) GU unlinked NS2B-NS3 Rhodamine tagged protease qHTS, (3) NINDS linked NS2B-NS3 AMC tagged protease qHTS, (4) NINDS linked NS2B-NS3 Rhodamine tagged protease qHTS. Identified inhibitors were re-acquired and tested against secondary confirmatory, orthogonal, and counterscreens to exclude nonspecific inhibition.
Early Translation Branch (ETB)
National Center for Advancing Translational Sciences (NCATS), Rockville, MD
National Institute of Health (NIH), Bethesda, Maryland
1536-well recombinant virus ZIKV-RLuc (Cambodian) Assay:
For a follow-up assay, we adapted a high throughput orthogonal assay in 1536-well plate format to use the recombinant virus ZIKV-RLuc, in Vero cells. Briefly, three microL of Vero cells derived from a green monkey cell line, were dispensed Multidrop Dispenser into a solid bottom white 1,536-well plate at a concentration of 1,000 cells per well. The plate was incubated overnight in a CO2 incubator at 37 degrees C. Compounds were delivered as a 23 nL DMSO solution by Kalypsys pintool transfer. Following compound transfer, 2 microL of ZIKV-RLuc was added at an MOI of 1-2 and incubated in a CO2 incubator for 48-72 hrs at 37 degrees C. After sufficient incubation of infected cells in test plates, live cell Renilla luciferase substrate (Promega) was added. The luminescence signal was measured after 1-1.5 hrs exposure to substrate in ViewLux reader.

| Compound | Potency | activity change, negative = inhibition |
| --- | --- | --- |
| CC1(C)CCC(CN2CCN(c3ccc(C(=O)NS(=O)(=O)c4ccc(NCC5CCOCC5)c([N+](=O)[O-])c4)c(Oc4cnc5[nH]ccc5c4)c3)CC2)=C(c2ccc(Cl)cc2)C1 | 5.72 µM (active) |  |
| C[C@H](NC(=O)C(=O)Nc1ccccc1C(C)(C)C)C(=O)N[C@@H](CC(=O)O)C(=O)COc1c(F)c(F)cc(F)c1F | inactive |  |
| O=C(O)c1c(Cl)c(Cl)c(Cl)c(Cl)c1-c1c2cc(I)c(=O)c(I)c-2oc2c(I)c(O)c(I)cc12 | inactive |  |
| O=c1c(O)c(-c2ccc(O)cc2)oc2cc(O)cc(O)c12 |  | 13.5% [at 0.997 µM] |
| O=c1cc(-c2ccccc2)oc2cc(O)c(O)c(O)c12 | inactive |  |
| NC(=O)c1cccc2[nH]c(-c3ccc([C@H]4CCCN4)cc3F)nc12 | inactive |  |
